Reference: PubChem BioAssay (NCI)
Compounds without any hit were thinned out: in the full panel of roughly 83,000, 20% have a hit.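 96-well plates, one dose, 48 hours. Percent growth reported; active if below 10.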 Unmarked numbers belong to inactive results. The source made the active and inactive calls.

test system: HL-60(TB) leukemia; assay: NCI-60 one-dose screen, 48 h (100 = growth as untreated, 0 = no growth, -100 = all killed); details: 10 µM unless noted

| Compound | growth |
| --- | --- |
| c1ccc(COCC[P+](c2ccccc2)(c2ccccc2)c2ccccc2)cc1 | -52.2% (active) |
| CCN(CC)CCCNC(=O)c1c2c(n3ccccc13)C(=O)c1ncccc1C2=O | -33.8% (active) |
| Cc1cc(C)n(C(=O)CSc2nc3sc4c(c3c(=O)n2-c2ccccc2)CCCCC4)n1 | 107% |
| O=C1c2ccccc2C(=O)N1CCCCNc1ccccc1 | 5.16% (active) |
| O=S1(=O)N(Cc2ccccc2)[C@@H](Cc2ccccc2)[C@H](O)[C@H](O)[C@H](Cc2ccccc2)N1Cc1ccccc1 | -4.17% (active) |
| Clc1ccc(-c2nc(-c3c[nH]c4ncccc34)cs2)cc1 | 87.4% [100 µM] |
| CC[C@H](Nc1ncnc(N)c1C(N)=O)c1nc2cccc(NCc3ccc(C(=O)NO)cc3)c2c(=O)n1-c1ccccc1 | 126% |
| O=C(Nc1ccccc1)Nc1ncnc2c1ncn2-c1ccc(Cl)cc1 | 95.3% |
| O=C1c2ccccc2NC(c2cn(-c3ccccc3)nc2-c2cccnc2)N1Cc1ccccc1 (stereo not drawn) | 9.6% (active) |
| CCN(CC)CCNc1ccc(N=Nc2cnc3ccccc3c2)c2ccccc12 | -72.2% (active) |
| COC(=O)/C=C1\S/C(=N\NC(=O)c2cc3ccc2/C=C\c2ccc(cc2)/C=C\3)N(c2ccccc2)C1=O | 16.4% |
| C[C@@]1(C(=O)Nc2ccc(F)nc2)CCCN1c1nc(Nc2cc(C3CC3)[nH]n2)c2cccn2n1 | 9.68% (active) |
| O=C(Nc1nc(-c2ccccc2)cc(-c2ccc(Cl)cc2)n1)c1ccncc1 | 110% |
